From PubChem
Most compounds without a hit are left out; they make up all but 11% or so of the library.
PNC inhibitor: perinucleolar compartment assembly inhibition; PC3M PTB-GFP, PNC prevalence imaging, 16 h; stronger effect = lower value; activity change (PNC), negative = inhibition, % at 10 µM; 140,000 compounds, 3.1% hits;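 active = readout at or below -70, meaning at least 70% loss of cells showing the perinucleolar compartment, a nuclear body marking cancer cells; inconclusive = readout between -30 and a set limit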
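Compounds are pinned in duplicate onto adhered PC3M cells stably expressing GFP-tagged PTB and incubated 16 h at 37 C. Cells are then fixed, nuclei stained with Hoechst, and PNC-positive cells counted.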
HPGD block: blocks human HPGD enzyme activity; P15428; purified HPGD, NADH fluorescence kinetic, PGE2 substrate; Potency, µM, actives largely listed as inhibitors; 150,000 compounds, 4.3% hits; AID 894
Target sequence (P15428 whole entry, looked up): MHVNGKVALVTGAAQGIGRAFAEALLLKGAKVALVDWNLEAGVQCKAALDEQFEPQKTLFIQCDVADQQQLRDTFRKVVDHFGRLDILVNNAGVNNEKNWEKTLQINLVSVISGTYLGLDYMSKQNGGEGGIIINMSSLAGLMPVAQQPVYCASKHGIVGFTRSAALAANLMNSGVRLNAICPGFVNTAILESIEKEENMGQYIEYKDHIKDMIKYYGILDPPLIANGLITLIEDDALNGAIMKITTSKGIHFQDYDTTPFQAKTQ
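NADH formation kinetics: reaction with 30 uM PGE2 and 1 mM NAD+ (final), 20 nM enzyme, Tris-HCl pH 8 with Tween 20, after 15 min compound preincubation at room temperature. Fluorescence change, last versus first of five reads.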
ALDH1A1 inh: blocks purified human ALDH1A1 activity | 220,000 compounds, 7.3% hits | Potency, µM (highest dose often 75.3 µM), hits mostly inhibitors | P00352 | AID 1030 | Purified ALDH1A1, NADH fluorescence, propionaldehyde substrate
Of the large screens only hits and unclear results are named; the others gave an inactive call. Unless noted, calls follow the shape of the dose curve; as a rule, active = well fitted inhibition curve with a large enough effect (not every such curve was filed as active); inconclusive = small, poorly fitted or top-dose-only effect, or another doubt; inactive = no such curve, though single readings can be large or run the other way.

CC(C)CNC(=O)C1CCCN(C(=O)NCc2ccccc2)C1 (configuration not stated)	none (no result: PNC inhibitor, HPGD block)
C=CCOc1ccc(C=Nc2ccc(C)c(Cl)c2)c(O)c1	none
Cc1cc2cc(CNC(=S)NC3CCCCC3)ccc2n1C	none (no result: PNC inhibitor, HPGD block)
CC1(C)CC(=O)c2c(nc3ccccc3c2N)C1	HPGD block inconclusive, ALDH1A1 inh inconclusive
COC(=O)c1ccc(C(/C=C/[C@@H](C)C(=O)NCCN2CCCC2)NC(=O)OCc2ccccc2)cc1 (some centres not stated)	none (no result: PNC inhibitor)
Cc1ccc(N[C@H](c2ccccc2)c2ccc3cccnc3c2O)cc1	ALDH1A1 inh inconclusive (no result: PNC inhibitor)
COCC(=O)N1CCC2(CCCN(Cc3ccc(C#N)cc3)C2)CC1	none (no result: PNC inhibitor)
CCOC(=O)C1=NN(C(C)=O)C2(CC(=O)N(c3ccc(C)c(C)c3)C2=O)C1 (configuration not stated)	none
Cc1cc(=O)n2nc(N3CCCC(C(=O)NC(C)c4ccccc4)C3)sc2n1 (configuration not stated)	ALDH1A1 inh inconclusive
Cc1cc(/C=C(/C#N)C(=O)Nc2ccccc2)c(C)n1-c1cccnc1	ALDH1A1 inh inconclusive
O=C(NCCO)c1ccc(Cc2nc3ccccc3[nH]2)cc1	none (no result: PNC inhibitor)
CCN1CC2=C(OC(N)=C(C#N)C2c2cccs2)/C(=C\c2cccs2)C1 (configuration not stated)	ALDH1A1 inh inconclusive
O=C(c1ccc(S(=O)(=O)N2CCOCC2)cc1)N1CCOCC1	none (no result: PNC inhibitor, HPGD block)
CCCN1Cc2cccc(C(=O)Nc3ccc(C)cc3)c2C1=O	none
CCn1c(SCC(=O)N2CCCCC2)nc2c(c1=O)SC(C)C2 (configuration not stated)	ALDH1A1 inh 22.4µM
Cc1cccc(OCC(=O)NC(=S)Nc2ccc(S(=O)(=O)NC3CCCCC3)cc2)c1	HPGD block inconclusive, ALDH1A1 inh 16µM
Cc1cccc(C)c1NC(=S)NC(=O)CCc1ccccc1	ALDH1A1 inh inconclusive
Cc1sc2nc(SCC(=O)NCCOCCO)n(C)c(=O)c2c1C	ALDH1A1 inh inconclusive
CC(C)NC(=O)NC(=O)COC(=O)c1ccc(OC(F)(F)F)cc1	PNC inhibitor -89
COC(=O)CSC1=C(C#N)C(c2cccc(OC)c2)CC(=O)N1 (configuration not stated)	none
Cc1ccc(C)c(NS(=O)(=O)c2cc(C(=O)N3CCCC3)ccc2Cl)c1	none (no result: PNC inhibitor, HPGD block)
Cc1ccc(-c2nc(N3CCOCC3)sc2C(=O)N2CCOCC2)cc1	ALDH1A1 inh 20µM
Nc1nc(-c2ccccc2)c(N=Nc2ccc(Cl)cc2)s1	HPGD block inconclusive, ALDH1A1 inh 28µM
Cc1cnc(CNc2ncnc3ccc(-c4ccccc4C)cc23)cn1	none (no result: PNC inhibitor, HPGD block)
COc1ccc(S(=O)(=O)Nc2cc3c4c(oc3c3ccccc23)CCCC4=O)cc1	ALDH1A1 inh 7.94µM
COC(=O)N1CCC[C@@]2(CCN(c3ccncc3)C2)C1	none (no result: PNC inhibitor)
COc1ccc2c(c1)c(=O)cc(-c1ccccc1)n2C	HPGD block inconclusive, ALDH1A1 inh inconclusive
CCCCCCC(=O)Nc1ccc(C(=O)N2CCCC2)cc1	PNC inhibitor inconclusive, HPGD block 4µM, ALDH1A1 inh inconclusive
O=C(NC1CCCC1)C1CCCN(S(=O)(=O)c2ccc(-n3cnnn3)cc2)C1 (configuration not stated)	none
COc1cccc(N2CCN(C3CC(=O)N(c4ccc(F)c(Cl)c4)C3=O)CC2)c1 (configuration not stated)	ALDH1A1 inh 3.5µM
COc1ccc(NC(=S)N2CCC(c3nc4ccccc4o3)CC2)c(OC)c1	none (no result: PNC inhibitor, HPGD block)
COc1cccc(NC(=O)CN2CCC(C)CC2)c1	none
O=C(N/N=C/c1ccncc1)c1cccc(NC(=O)c2ccccc2Cl)c1	ALDH1A1 inh 13µM
COC(=O)CCC(=O)Nc1sc(C)c(C)c1C(N)=O	HPGD block 14µM, ALDH1A1 inh 13µM
Cc1ccc2cc(CN(Cc3nnnn3C3CCCC3)C3CCCCC3)c(=O)[nH]c2c1C	ALDH1A1 inh 7.9µM
CN1CCN(S(=O)(=O)Cc2ccc(Cl)cc2)CC1	none (no result: PNC inhibitor, HPGD block)
CC1CN(Cc2nc3ccccc3c(=O)[nH]2)CC(C)O1 (configuration not stated)	none (no result: PNC inhibitor, HPGD block)
CC(C)C(=O)Nc1sc2c(c1C#N)CCCCC2	none
COc1ccc(/C=N/NC(=S)NC2CCS(=O)(=O)C2)cc1 (configuration not stated)	PNC inhibitor inconclusive (no result: HPGD block)
CCN(CC)c1ccc(NC(=O)CSc2nc3ccccc3c(=O)n2-c2cc(S(=O)(=O)N(C)C)ccc2C)cc1	ALDH1A1 inh inconclusive
Cc1ccc(S(=O)(=O)n2c3ccc(F)cc3c3nc(C)sc32)cc1	none
CCOc1cc(/C=C2/C(=O)ON=C2C)ccc1OCc1ccccc1F	HPGD block 1.6µM, ALDH1A1 inh 5µM
COC(=O)c1c(CSc2cccc(C)c2)noc1C(=O)NCc1ccco1	HPGD block 11µM, ALDH1A1 inh inconclusive
CC(C)(C)n1nc2c(c1NC(=O)c1ccc(S(=O)(=O)N3CCCCC3)cc1)CS(=O)C2 (configuration not stated)	ALDH1A1 inh 25µM
O=C(CSc1nc2ccccc2[nH]1)N1CCN(S(=O)(=O)c2ccc(Cl)cc2)CC1	none
O=[N+]([O-])c1cccnc1N1CCCCC1	none
COc1ccc(NC(=O)C(=O)N2N=C3CCCCC3C2(O)C(F)(F)F)cc1 (configuration not stated)	ALDH1A1 inh 2.8µM (no result: PNC inhibitor, HPGD block)
CCOc1ccc(S(=O)(=O)N(C)c2ccc(OCC(=O)NCc3ccco3)cc2)cc1	ALDH1A1 inh inconclusive
Cc1cc(C)nc(SCc2ccc(C(=O)NNC(=O)Nc3cccc(Cl)c3)cc2)n1	none
O=C1NCCN(Cc2ccc(Cl)c(F)c2)C1CC(=O)N1CCCCO1 (configuration not stated)	ALDH1A1 inh 25µM (no result: PNC inhibitor, HPGD block)
CCC(=O)N(CC(=O)Nc1sc(C)c(C)c1C(N)=O)C1CCCC1	ALDH1A1 inh 8.9µM (no result: PNC inhibitor, HPGD block)
COc1cccc(CNC(=O)CSc2ccc(-c3cccs3)nn2)c1	none (no result: PNC inhibitor, HPGD block)
CC1CCN(C(=O)Cn2cc(SCC(=O)NCC3CCCO3)c3ccccc32)CC1 (configuration not stated)	none (no result: PNC inhibitor, HPGD block)
CCC(Sc1nccn1C)C(=O)Nc1ccc(Cl)cn1 (configuration not stated)	none (no result: PNC inhibitor, HPGD block)
CCOc1ccc(NC(=O)Cn2nnc(C(=O)NCc3ccco3)c2N)cc1	none
O=S(=O)(Nc1ccc(Cl)nn1)c1ccccc1	none (no result: PNC inhibitor, HPGD block)
O=C(CCS(=O)(=O)Cc1ccccc1)N1CCc2ccccc2C1	ALDH1A1 inh inconclusive
O=C(c1ccc(S(=O)(=O)Cc2ccccc2F)c([N+](=O)[O-])c1)N1CCCCCC1	none (no result: PNC inhibitor, HPGD block)
COc1ccc(COC(=O)N/N=C2/C[C@@H](O)[C@@H](O)[C@@H]3[C@@H]4C(=O)N(c5cccc(Oc6ccccc6)c5)C(=O)[C@H]4CC[C@@H]23)cc1	none (no result: PNC inhibitor, HPGD block)
C=CCNC(=O)c1cc([N+](=O)[O-])cc2c(=O)[nH]c(Nc3ccc(Cl)c(Cl)c3)nc12	none (no result: PNC inhibitor)
COS(C)(=O)=O	none (no result: PNC inhibitor)
Cc1cc(-c2ccn[nH]2)c(C)s1	none (no result: PNC inhibitor, HPGD block)
Cn1c(=O)cc(SCC(=O)NCC2CCCO2)c2ccccc21 (configuration not stated)	ALDH1A1 inh 13µM (no result: HPGD block)
O=C(CCN1C(=O)CSC1=O)Nc1ccc(Br)cc1	PNC inhibitor -100.0
COC(=O)[C@H](Cc1ccccc1)NC(=O)O[C@@H]1C(=O)c2ccc(OC)cc2O[C@H]1c1ccc2c(c1)OCO2	none (no result: PNC inhibitor)
Nc1ccc2nc(SCc3cccc(F)c3)sc2c1	none (no result: PNC inhibitor, HPGD block)
O=S(=O)(NC1CCCCC1Nc1ccc(Cl)cc1)c1ccccc1 (configuration not stated)	ALDH1A1 inh 14µM
CCOC(=O)N1CCC(NC(=O)c2sc3nc4n(c(=O)c3c2C)CCCC4)CC1	none
